# Source: PubChem BioAssay (NCATS)
# Records with an inconclusive call do not appear. Entries that show only a call come without a potency. Unmarked numbers belong to inactive results. Activity calls are given as the source filed them. Calls follow the shape of the dose curve; as a rule, active = well fitted inhibition curve with a large enough effect; inconclusive = small, poorly fitted or top-dose-only effect; inactive = flat fitted curve, though single readings scatter.
# Key:
# Assay in all cases: qHTS profiling for inhibitors of Plasmodium falciparum proliferation (AID 504749); also: nearly all actives have a fitted effect of over 60% in size
# Conditions in all cases: P. falciparum in erythrocytes, SYBR Green DNA, 72 h; series mostly up to 28.7 µM
# CP247 = tested on: CP247
# Method in brief: (§1)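 P. falciparum-infected erythrocytes (0.3% parasitemia, 2.5% hematocrit) incubated with compound 72 h at 37 C, 5% CO2. Parasite DNA detected by SYBR Green after lysis, overnight at room temperature; normalised to 0.29 uM artemisinin and DMSO.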
# CP250 = tested on: CP250
# Method in brief: as §1
# CP252 = tested on: CP252
# Method in brief: as §1
# CP256 = tested on: CP256
# Method in brief: as §1
# CP262 = tested on: CP262
# Method in brief: as §1
# CP266 = tested on: CP266
# Method in brief: as §1
# CP268 = tested on: CP268
# Method in brief: as §1
# CP269 = tested on: CP269
# Method in brief: as §1
# CP291 = tested on: CP291
# Method in brief: as §1
# CP297 = tested on: CP297
# Method in brief: as §1
# CP305 = tested on: CP305
# Method in brief: as §1
# CP315 = tested on: CP315
# Method in brief: as §1
# CP325 = tested on: CP325
# Method in brief: as §1
# CP329 = tested on: CP329
# Method in brief: as §1
# DFO2036 = tested on: DFO2036
# Method in brief: as §1
# DIV14 = tested on: DIV14
# Method in brief: as §1
# DIV17 = tested on: DIV17
# Method in brief: as §1
# Dd2 = tested on: Dd2
# Method in brief: as §1
# FAB9 = tested on: FAB9
# Method in brief: as §1
# GB4 = tested on: GB4
# Method in brief: as §1
# ICS = tested on: ICS
# Method in brief: as §1
# JCK = tested on: JCK
# Method in brief: as §1
# N140 = tested on: N140
# Method in brief: as §1
# P94_40 = tested on: P94_40
# Method in brief: as §1
# PAD = tested on: PAD
# Method in brief: as §1
# PC15 = tested on: PC15
# Method in brief: as §1
# PC49 = tested on: PC49
# Method in brief: as §1
# SC27B = tested on: SC27B
# Method in brief: as §1
# TAB109 = tested on: TAB109
# Method in brief: as §1
# W2 = tested on: W2
# Method in brief: as §1
# Potency is read from the fitted curve at half-maximal effect.
smiles,measurement,setting,value
C[C@]12CC[C@H]3c4ccc(O)cc4CC[C@@H]3[C@H]1CC[C@@H]2OC(=O)CCC1CCCC1,Potency,CP247,inactive
same,Potency,CP250,inactive
same,Potency,CP252,inactive
same,Potency,CP256,inactive
same,Potency,CP262,inactive
same,Potency,CP266,inactive
same,Potency,CP268,inactive
same,Potency,CP269,inactive
same,Potency,CP291,inactive
same,Potency,CP297,inactive
same,Potency,CP305,inactive
same,Potency,CP315,inactive
same,Potency,CP325,inactive
same,Potency,CP329,inactive
same,Potency,DFO2036,inactive
same,Potency,DIV14,9.53 µM (active)
same,Potency,DIV17,10.7 µM (active)
same,Potency,Dd2,14.1 µM (active)
same,Potency,FAB9,inactive
same,Potency,GB4,12 µM (active)
same,Potency,ICS,3.16 µM (active)
same,Potency,JCK,inactive
same,Potency,N140,12.6 µM (active)
same,Potency,P94_40,inactive
same,Potency,PAD,10 µM (active)
same,Potency,PC15,12.6 µM (active)
same,Potency,PC49,inactive
same,Potency,SC27B,inactive
same,Potency,TAB109,inactive
same,Potency,W2,9.53 µM (active)
